Results reported in publication PMC12820563, “FoxP3 forms a head-to-head dimer in vivo and stabilizes its multimerization on adjacent microsatellites”.
In all, about 16,000 sequences were measured (“rpm ratio (pull-down/input)”: median about 0.94, highest 2% from about 1.7 on). Many of the other results were omitted from the sample, so the highest values are more common in it than they were.

What follows are sequences tested against T1, MBP-FoxP1dN (Mus musculus, UniProt P58462 326-579) (assay: PD-seq (MBP pull-down with sequencing); 20 mM Tris-HCl pH 7.5, 100 mM NaCl, 1.5 mM MgCl2, 0.4 uM protein, 0.1 uM dsDNA library, 30 min, room temperature, amylose pull-down; high values mean tight binding). Conditions: protein: recombinant; tags: His6-MBP; chain copies: 2; dsDNA, one strand shown.
T1 sequence: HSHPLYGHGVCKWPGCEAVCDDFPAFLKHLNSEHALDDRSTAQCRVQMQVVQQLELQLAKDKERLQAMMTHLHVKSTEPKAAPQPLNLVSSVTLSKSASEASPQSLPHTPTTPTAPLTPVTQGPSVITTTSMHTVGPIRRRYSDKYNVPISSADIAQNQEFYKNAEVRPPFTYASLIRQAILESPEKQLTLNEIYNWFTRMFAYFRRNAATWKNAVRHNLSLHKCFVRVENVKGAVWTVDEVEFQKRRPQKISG
Outline: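 Binding is reads-per-million enrichment of pull-down over input, with replicates pooled. It comes from 30 min room-temperature incubation in Tris pH 7.5 buffer with NaCl and MgCl2 of 0.4 µM His6-MBP-tagged, N-terminally truncated mouse FoxP3 or FoxP1 fragment from E. coli with 0.1 µM Klenow-filled degenerate double-stranded DNA library, followed by amylose resin capture, three washes and Illumina sequencing of the released DNA.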

Sequence	binding signal
GATGATTGTTCTCCCAGCTGATGAATTATACTGCTCGAGTAAACAAATTTTCCTAATCTTTCTGTTCAAGCGCCATCTAC	0.951 RPM ratio (pull-down/input)
GATGATTGTTCTCCCAGCTGATGAATTTTATTTGTCGAGTAAACAAATTTTCCTAATCTTTCTGTTCAAGCGCCATCTAC	2.45 RPM ratio (pull-down/input)
GATGATTGTTCTCCCAGCTGATGAATTACTACCATCGAGTAAACAAATTTTCCTAATCTTTCTGTTCAAGCGCCATCTAC	1.13 RPM ratio (pull-down/input)
GATGATTGTTCTCCCAGCTGATGAATTGTTCTATTCGAGTAAACAAATTTTCCTAATCTTTCTGTTCAAGCGCCATCTAC	1.34 RPM ratio (pull-down/input)
GATGATTGTTCTCCCAGCTGATGAATTACATGGATCGAGTAAACAAATTTTCCTAATCTTTCTGTTCAAGCGCCATCTAC	1 RPM ratio (pull-down/input)
GATGATTGTTCTCCCAGCTGATGAATTATTTGTCTCGAGTAAACAAATTTTCCTAATCTTTCTGTTCAAGCGCCATCTAC	1.66 RPM ratio (pull-down/input)
GATGATTGTTCTCCCAGCTGATGAATTTCCGTCGTCGAGTAAACAAATTTTCCTAATCTTTCTGTTCAAGCGCCATCTAC	0.841 RPM ratio (pull-down/input)
GATGATTGTTCTCCCAGCTGATGAATTCTTTTATTCGAGTAAACAAATTTTCCTAATCTTTCTGTTCAAGCGCCATCTAC	1.13 RPM ratio (pull-down/input)
GATGATTGTTCTCCCAGCTGATGAATTGGCGATTTCGAGTAAACAAATTTTCCTAATCTTTCTGTTCAAGCGCCATCTAC	0.865 RPM ratio (pull-down/input)
GATGATTGTTCTCCCAGCTGATGAATTTATTTATTCGAGTAAACAAATTTTCCTAATCTTTCTGTTCAAGCGCCATCTAC	2.17 RPM ratio (pull-down/input)
GATGATTGTTCTCCCAGCTGATGAATTCTTAGTATCGAGTAAACAAATTTTCCTAATCTTTCTGTTCAAGCGCCATCTAC	0.963 RPM ratio (pull-down/input)
GATGATTGTTCTCCCAGCTGATGAATTCCCTACCTCGAGTAAACAAATTTTCCTAATCTTTCTGTTCAAGCGCCATCTAC	0.836 RPM ratio (pull-down/input)
GATGATTGTTCTCCCAGCTGATGAATTGAGGTCTTCGAGTAAACAAATTTTCCTAATCTTTCTGTTCAAGCGCCATCTAC	0.786 RPM ratio (pull-down/input)
GATGATTGTTCTCCCAGCTGATGAATTCACTCCCTCGAGTAAACAAATTTTCCTAATCTTTCTGTTCAAGCGCCATCTAC	0.792 RPM ratio (pull-down/input)
GATGATTGTTCTCCCAGCTGATGAATTGTTATAATCGAGTAAACAAATTTTCCTAATCTTTCTGTTCAAGCGCCATCTAC	1.59 RPM ratio (pull-down/input)
GATGATTGTTCTCCCAGCTGATGAATTACGTCGCTCGAGTAAACAAATTTTCCTAATCTTTCTGTTCAAGCGCCATCTAC	1.02 RPM ratio (pull-down/input)
GATGATTGTTCTCCCAGCTGATGAATTCATCCACTCGAGTAAACAAATTTTCCTAATCTTTCTGTTCAAGCGCCATCTAC	0.832 RPM ratio (pull-down/input)
GATGATTGTTCTCCCAGCTGATGAATTTTGGTATTCGAGTAAACAAATTTTCCTAATCTTTCTGTTCAAGCGCCATCTAC	1.06 RPM ratio (pull-down/input)
GATGATTGTTCTCCCAGCTGATGAATTTCTTGGGTCGAGTAAACAAATTTTCCTAATCTTTCTGTTCAAGCGCCATCTAC	0.716 RPM ratio (pull-down/input)
GATGATTGTTCTCCCAGCTGATGAATTAAAAAGTTCGAGTAAACAAATTTTCCTAATCTTTCTGTTCAAGCGCCATCTAC	0.935 RPM ratio (pull-down/input)

Sequence	binding signal
GATGATTGTTCTCCCAGCTGATGAATTTATTGACTCGAGTAAACAAATTTTCCTAATCTTTCTGTTCAAGCGCCATCTAC	1.85 RPM ratio (pull-down/input)
GATGATTGTTCTCCCAGCTGATGAATTCGCCCGATCGAGTAAACAAATTTTCCTAATCTTTCTGTTCAAGCGCCATCTAC	0.901 RPM ratio (pull-down/input)
GATGATTGTTCTCCCAGCTGATGAATTGATTGTTTCGAGTAAACAAATTTTCCTAATCTTTCTGTTCAAGCGCCATCTAC	1.61 RPM ratio (pull-down/input)
GATGATTGTTCTCCCAGCTGATGAATTTTATGACTCGAGTAAACAAATTTTCCTAATCTTTCTGTTCAAGCGCCATCTAC	0.916 RPM ratio (pull-down/input)
GATGATTGTTCTCCCAGCTGATGAATTCTCTTCATCGAGTAAACAAATTTTCCTAATCTTTCTGTTCAAGCGCCATCTAC	0.886 RPM ratio (pull-down/input)
GATGATTGTTCTCCCAGCTGATGAATTGGCACAATCGAGTAAACAAATTTTCCTAATCTTTCTGTTCAAGCGCCATCTAC	1.34 RPM ratio (pull-down/input)
GATGATTGTTCTCCCAGCTGATGAATTGCGTACCTCGAGTAAACAAATTTTCCTAATCTTTCTGTTCAAGCGCCATCTAC	1.09 RPM ratio (pull-down/input)
GATGATTGTTCTCCCAGCTGATGAATTATCTTTATCGAGTAAACAAATTTTCCTAATCTTTCTGTTCAAGCGCCATCTAC	1.09 RPM ratio (pull-down/input)
GATGATTGTTCTCCCAGCTGATGAATTGTCACCCTCGAGTAAACAAATTTTCCTAATCTTTCTGTTCAAGCGCCATCTAC	1 RPM ratio (pull-down/input)
GATGATTGTTCTCCCAGCTGATGAATTCCTGAACTCGAGTAAACAAATTTTCCTAATCTTTCTGTTCAAGCGCCATCTAC	0.79 RPM ratio (pull-down/input)
GATGATTGTTCTCCCAGCTGATGAATTGCTCTTCTCGAGTAAACAAATTTTCCTAATCTTTCTGTTCAAGCGCCATCTAC	0.889 RPM ratio (pull-down/input)
GATGATTGTTCTCCCAGCTGATGAATTTTTTACTTCGAGTAAACAAATTTTCCTAATCTTTCTGTTCAAGCGCCATCTAC	1.05 RPM ratio (pull-down/input)
GATGATTGTTCTCCCAGCTGATGAATTACTGTTGTCGAGTAAACAAATTTTCCTAATCTTTCTGTTCAAGCGCCATCTAC	2.55 RPM ratio (pull-down/input)
GATGATTGTTCTCCCAGCTGATGAATTATAATTCTCGAGTAAACAAATTTTCCTAATCTTTCTGTTCAAGCGCCATCTAC	0.978 RPM ratio (pull-down/input)
GATGATTGTTCTCCCAGCTGATGAATTTGTTGTGTCGAGTAAACAAATTTTCCTAATCTTTCTGTTCAAGCGCCATCTAC	2.48 RPM ratio (pull-down/input)
GATGATTGTTCTCCCAGCTGATGAATTATTATGTTCGAGTAAACAAATTTTCCTAATCTTTCTGTTCAAGCGCCATCTAC	1.69 RPM ratio (pull-down/input)
GATGATTGTTCTCCCAGCTGATGAATTTCAGCTGTCGAGTAAACAAATTTTCCTAATCTTTCTGTTCAAGCGCCATCTAC	0.889 RPM ratio (pull-down/input)
GATGATTGTTCTCCCAGCTGATGAATTGAATGTTTCGAGTAAACAAATTTTCCTAATCTTTCTGTTCAAGCGCCATCTAC	1.01 RPM ratio (pull-down/input)
GATGATTGTTCTCCCAGCTGATGAATTCAGCACATCGAGTAAACAAATTTTCCTAATCTTTCTGTTCAAGCGCCATCTAC	0.96 RPM ratio (pull-down/input)
GATGATTGTTCTCCCAGCTGATGAATTGACAATATCGAGTAAACAAATTTTCCTAATCTTTCTGTTCAAGCGCCATCTAC	1.86 RPM ratio (pull-down/input)
